Cruzain inh Det: inhibitors of Trypanosoma cruzi cruzain with detergent | P25779 | purified cruzain, Z-FR-AMC fluorescence, 0.01% Triton | Potency, µM, without a hit: max response, negative = inhibition, most hits filed as inhibitors | actives 0.43% (n = 200,000) | AID 1478;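 further: plate controls were neutral wells for no effect and buffer without enzyme for full effect; nearly all actives have a fitted effect of over 40% in size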
Target sequence (P25779 123-467 limits assumed): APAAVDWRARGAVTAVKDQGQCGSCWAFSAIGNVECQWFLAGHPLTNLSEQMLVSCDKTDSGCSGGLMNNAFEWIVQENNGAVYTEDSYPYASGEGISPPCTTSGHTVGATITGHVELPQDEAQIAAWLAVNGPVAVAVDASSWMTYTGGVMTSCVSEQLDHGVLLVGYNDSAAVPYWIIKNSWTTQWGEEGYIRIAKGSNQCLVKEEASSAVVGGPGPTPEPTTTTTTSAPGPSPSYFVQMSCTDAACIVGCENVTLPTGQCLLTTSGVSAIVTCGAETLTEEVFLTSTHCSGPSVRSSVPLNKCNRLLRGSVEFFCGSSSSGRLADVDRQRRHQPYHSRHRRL
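Steps: dispense cruzain (1.5 nM final) in acetate buffer pH 5.5 with DTT and 0.01% Triton X-100; pin-transfer compounds; incubate 15 min RT; add Z-FR-AMC (2 uM final); read fluorescence every 30 s, using the 60 s intensity change.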
Cruzain inh noDet: inhibitors of Trypanosoma cruzi cruzain without detergent. purified cruzain, Z-FR-AMC fluorescence, no detergent. P25779. AID 1476. actives 2.3% (n = 200,000). Potency, µM, for the others: max response, negative = inhibition, most hits filed as inhibitors;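 further: plate controls were enzyme without inhibitor for no effect and buffer without enzyme for full effect; nearly all actives have a fitted effect of over 40% in size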
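Purified cruzain at 1.5 nM, pre-incubated 15 min with compound at room temperature in 100 mM sodium acetate pH 5.5, 5 mM DTT, 0.00005% Triton X-100. Reaction started with 2 uM Z-FR-AMC; AMC fluorescence increase over 60 s gives rate.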
* marks the source's active call; other numbers are inactive results; ? = inconclusive. Rows were chosen to be rich in hits. Some 2.4% of all compounds tested hit in one or more screens of this group. The call rests on the fitted dose curve; in most records, active means well fitted curve in the direction sought with a large enough effect; inconclusive means small, poorly fitted or top-dose-only effect, or another doubt; inactive means no such curve, though single readings can be large; an effect the other way counts as inactive or inconclusive. Potency means the concentration at half of the fitted maximal effect.

SMILES | Cruzain inh Det | Cruzain inh noDet
COC(=O)c1c(NC(=O)CS(=O)(=O)c2ccc(C)cc2)sc2c1CCCCC2 | -8.3% | 2.51µM*
CC(/C=C1\SC(=S)N(NC(=O)c2ccccc2C)C1=O)=C\c1ccccc1 | -5.7% | ?
CCOc1ccc(N=C2NC(=O)S/C2=C\c2ccc(Cl)cc2)cc1 | -2.3% | 3.98µM*
COc1cccc(Cn2c(=O)cc(C)c3c(C)nn(C)c32)c1 | -7.5% | ?
CCOC(=O)C1CCC(CN(Cc2ccc(OC)cc2)S(=O)(=O)c2ccc(F)c(C(=O)Nc3cc(Cl)ccc3OC)c2)CC1 (configuration not stated) | 0.0% | 8.1%
CCOc1ccc(CCNC(=O)c2c(C)oc3ncnc(N4CCOCC4)c23)cc1 | -1.3% | -4.9%
O=Nc1c(-c2c(O)[nH]c3cc(Br)ccc23)[nH]c2ccccc12 | -3.4% | 31.6µM*
Cc1cc(C(=O)CSc2nnnn2-c2ccccc2)c(C)n1-c1ccc2c(c1)OCO2 | -3.3% | 3.16µM*
O=C(/C=C/c1cccs1)c1ccc(Br)cc1 | -4.8% | -3.7%
S=C(NCCN1CCOCC1)N/N=C/c1c2ccccc2cc2ccccc12 | -8.5% | ?
Cc1ccccc1OCCCCn1c(CCNC(=O)C(C)(C)C)nc2ccccc21 | -7.5% | ?
N=C(N)SC(c1ccccc1)c1ccccc1 | -0.5% | -1.6%
Cc1cccc(-n2c3nc(=O)[nH]c(=O)c-3cc3c(Cl)cccc32)c1C | -8.4% | -17.1%
CSCCC(NC(=O)C12CC3CC(CC(C3)C1)C2)C(=O)OCC(=O)c1ccc(C)cc1 (configuration not stated) | -1.7% | 14.1%
Cc1ccc2c(CN3CCN(S(=O)(=O)/C=C/c4ccccc4)CC3)cc(=O)oc2c1 | -2.0% | 25.1µM*
CCOc1ccc(C(=O)Nc2cc(-c3cn4cccnc4n3)ccc2C)cc1OCC | -0.2% | 5.6%
COc1ccc(-c2cn3nc(N4CCCC(C(=O)NCc5ccc(Cl)cc5)C4)sc3n2)cc1 (configuration not stated) | 14.1µM* | -1.8%
O=C(Nc1nc(-c2ccc(Cl)s2)cs1)c1ccccc1 | -0.6% | -2.9%
CCn1c2ccccc2c2cc(/C=N/NC(=O)c3cccc(C)c3)ccc21 | 6.6% | 7.94µM*
COc1ccc(C2CC(c3cccs3)=NN2c2nc(-c3ccccc3)cs2)cc1OC (configuration not stated) | -3.9% | 7.94µM*
COc1ccc2nc(NC(=O)c3ccc(-c4cccc([N+](=O)[O-])c4)o3)sc2c1 | 0.8% | 12.6µM*
COc1ccc(NC(=O)c2cc3cc(C)ccc3[nH]2)cc1 | 0.9% | -7.8%
N#Cc1c(/N=C/c2ccco2)oc(-c2ccccc2)c1-c1ccccc1 | -14.6% | -5.7%
CCN1CCN(C(=O)c2ccc3c(c2)N(Cc2cccc(Cl)c2)C(=O)c2ccccc2S3=O)CC1 (configuration not stated) | -0.5% | -0.5%
CCN(CC)CCNc1ncnc2c1[nH]c1ccc(OC)cc12 | 4.2% | ?
SMILES | Cruzain inh Det | Cruzain inh noDet
COc1cccc(-c2cc(C(=O)Nc3ccc(F)cc3)[nH]n2)c1 | -0.7% | ?
O=S(=O)(c1ccc(F)cc1)N1CCN(c2nc(-c3ccc(F)cc3)cs2)CC1 | -0.6% | 10µM*
Cc1cc(C(=O)COC(=O)Cc2n[nH]c(=O)c3ccccc23)c(C)n1-c1ccc2c(c1)OCCO2 | -3.6% | 15.8µM*
CC1C(NC(=O)/C(=N/OC(C)(C)C(=O)O)c2csc(N)n2)C(=O)N1S(=O)(=O)O (configuration not stated) | 3.2% | -4.9%
Cc1ccc(-n2ncc3c(=O)[nH]c(SCC(=O)N4CCOCC4)nc32)cc1 | 0.9% | -11.3%
COc1ccc2c(c1)C(=O)[C@@H](OC(=O)NS(=O)(=O)c1ccc(F)cc1)[C@H](c1ccc(OC)c(Br)c1)O2 | -0.4% | -1.4%
Cc1ccc(S(=O)(=O)CC(=O)Nc2sc3c(c2C#N)CCCCC3)cc1 | -3.0% | -10.1%
COC(=O)NC(c1ccccc1)c1c[nH]c2ccc(OC)cc12 (configuration not stated) | 2.0% | -11.7%
Cc1ccc(C)c(S(=O)(=O)ON2C(=O)c3ccccc3C2=O)c1 | 12.6µM* | 10µM*
O=C(Nc1nnc(-c2ccccc2SCc2ccccc2)s1)Nc1ccccc1F | -0.6% | 3.16µM*
Cc1ccc(NC(=O)Cn2cc3c(n2)CCCC3)cc1Cl | -4.9% | -4.9%
COc1ccc(C)cc1NCc1cc(=O)oc2cc(-c3ccccc3)c(O)cc12 | -1.5% | 31.6µM*
S=C1N[C@H](c2ccccc2)N[C@H](c2ccccc2)S1 | -5.2% | -10.0%
CC(C)Oc1ccc(C(=O)NCC(c2ccc(N(C)C)cc2)N2CCc3ccccc32)cc1 (configuration not stated) | -4.5% | ?
CCOc1ccccc1C(=O)NCC(=O)OCC(=O)NCCc1ccc(S(N)(=O)=O)cc1 | 25.1µM* | 15.8µM*
Cc1csc2nc(-c3cccc(NS(C)(=O)=O)c3)cn12 | -0.6% | -6.0%
Cc1cccc(CC2S/C(=N/c3ccccn3)NC2=O)c1 (configuration not stated) | 1.2% | 1.4%
COC(=O)CSc1nc2ccccc2o1 | 7.9% | -0.9%
COc1ccccc1N1CCN(C(=O)c2cnc(N3CCOCC3)c3ccccc23)CC1 | -2.9% | ?
O=C(CSc1nc(-c2cccs2)nc2cc(=O)[nH]n12)Nc1ccccc1Cl | -4.3% | 14.4%
Cc1ccc2nc(-c3cc(N)cc(N)c3)oc2c1 | -1.5% | ?
CC1=NN(C(N)=S)C(=O)C1N=Nc1c(C)cc(C)cc1C (configuration not stated) | -27.2% | 12.6µM*
COc1ccccc1NC(=O)c1ccc(NS(=O)(=O)c2ccc(F)c(F)c2F)cc1 | -1.1% | -17.5%
O=C(Nc1nnc(-c2ccc(Cl)cc2)o1)NC1CCCCC1 | 8.7% | 25.1µM*
CCOc1ccc(NC(=O)CC2C(=O)N(c3cccc(C)c3)C(=O)N2Cc2ccco2)cc1 (configuration not stated) | -4.3% | -5.4%
SMILES | Cruzain inh Det | Cruzain inh noDet
Nc1ccc2nn(-c3cccc4ccccc34)nc2c1 | -3.1% | ?
COc1cc2c(cc1NC(=O)COC(=O)C(CCSC)NC(=O)c1ccccc1Cl)oc1ccccc12 (configuration not stated) | ? | 25.1µM*
COc1cccc(-c2cc(C(=O)Nc3cc(C)on3)no2)c1 | 0.1% | -5.4%
Cc1ccc(CNC(=O)CSCc2ccccc2C)cc1 | -1.6% | -4.2%
CCc1ccc(-c2cc(C)no2)cc1S(=O)(=O)N1CCN(c2cccc(Cl)c2)CC1 | -3.0% | 25.1µM*
COc1ccc(/C=C/c2nc(-c3ccccc3O)n[nH]2)cc1 | -13.4% | 12.6µM*
CN(Cc1ccccc1)c1nc(-c2ccc(F)cc2)cc(C(F)(F)F)n1 | 1.2% | -2.3%
COCCNC(=O)CCCn1c(SCC(=O)Nc2ccc(F)cc2)nc2c(sc3ccccc32)c1=O | 0.7% | 25.3%
CCCN(CCC)c1ccc(C2N=C(N)Nc3nc4ccccc4n32)cc1 (configuration not stated) | -0.3% | -7.6%
Cc1cc2cc(CNS(=O)(=O)c3ccc4ccccc4c3)ccc2n1C | -2.7% | 25.1µM*
CCOc1ccc(NC(=O)c2ccc(CN3C(=O)C(C)=C(c4ccc(C)cc4)S3(=O)=O)cc2)cc1 | -1.1% | -0.5%
Oc1ccc2ccccc2c1C1Nc2cccc3cccc(c23)N1 | -7.4% | ?
Cc1nn(CC(=O)NCCc2ccccc2Cl)c(=O)c2nn(-c3ccccc3)c(C)c12 | -0.8% | ?
O=C(c1ccco1)N1CCN(c2nc3ccccc3n3nnnc23)CC1 | -2.3% | -15.9%
